The text below walks through data of PubChem BioAssay (NCATS).

The target of experiment [1] is Glutathione peroxidase 1 (Homo sapiens) (UniProt P07203). The experiment is described as follows: Primary qHTS Assay for Inhibitors of Recombinant Selenoprotein Glutathione Peroxidase 1 (GPX1) (AID 1845191). For activity, negative = inhibition: % is set by controls: 0 for no effect and ±100 for the full control effect. Note: nearly all actives have a fitted effect of over 65% in size. A digest of the protocol:
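NADPH consumption tracked by fluorescence at 340/450 nm between t=0 and t=15 min, room temperature. Final mix: 10 nM GPX1, 100 nM glutathione reductase, 1 mM GSH, 0.5 mM NADPH, 0.5 mM cumene hydroperoxide, 0.01% BSA; 30 min compound–enzyme preincubation.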

Experiment [2] has as its target Phospholipid hydroperoxide glutathione peroxidase GPX4 (Homo sapiens) (UniProt P36969). As to the kind of experiment: Primary qHTS Assay for Inhibitors of Recombinant Selenoprotein Glutathione Peroxidase 4 (GPX4) (AID 1845192). For activity change, negative = inhibition: series mostly up to about 50 µM; % is set by controls: 0 for no effect and ±100 for the full control effect. Note: nearly all actives have a fitted effect of over 65% in size. A digest of the protocol:
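NADPH consumption followed by fluorescence at 340/450 nm, t=0 and after 15 min at room temperature. Reaction started with cumene hydroperoxide (0.5 mM final) after 30 min compound–GPX4 preincubation; final 200 nM GPX4, 100 nM GR, 1 mM GSH, 0.5 mM NADPH.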

In experiment [3] the target is Luciferin 4-monooxygenase (Photinus pyralis) (UniProt P08659). The experiment is described as follows: Primary firefly luciferase (FLuc) qHTS assay for identification of artifact compounds. (AID 1845220).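 For activity change, negative = inhibition: series mostly up to about 54 µM; plate controls were DMSO vehicle for no effect and no enzyme for full effect.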 Note: nearly all actives have a fitted effect of over 60% in size. Note: potency is the fitted concentration of half-maximal effect. A digest of the protocol:
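Compounds sat 15 min at room temperature with 10 uM luciferin and 10 uM ATP (pH 7.6 Tris acetate). Firefly luciferase (10 nM final) was then added, and luminescence was read 5 min later. Data normalized to no-enzyme and DMSO controls were Hill-fitted.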

The nature of experiment [4]: Primary fluorescence-based thiol-reactive (MSTI) qHTS assay for identification of artifact compounds. (AID 1845221).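 For activity change, negative = thiol reactive: series mostly up to about 54 µM; thiol-reactive compounds lower the probe fluorescence signal.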 Note: nearly all actives have a fitted effect of over 65% in size. Note: potency is the fitted concentration of half-maximal effect. A digest of the protocol: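 A multi-concentration qHTS design tested compounds against 4 uM MSTI, pH 7.4 phosphate-buffered saline. Plates were protected from light for 1 h at room temperature before imaging fluorescence.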
The subject of experiment [5] is Nanoluciferase (engineered Oplophorus gracilirostris luciferase). The experiment is described as follows: Primary Nanoluciferase (NLuc) qHTS assay for identification of artifact compounds. (AID 1845222).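 For activity, negative = inhibition: series mostly up to about 54 µM; 0% = DMSO and -100% = no enzyme.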 Note: potency is the fitted concentration of half-maximal effect. A digest of the protocol:
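Luminescence from secreted NLuc (filtered, 1:55-diluted S16 cell medium) read 5 min after Nano-Glo substrate; compounds preincubated 15 min, RT. Hill fits of inhibition normalized to DMSO and no-enzyme.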

Each structure is given as a SMILES string. A number with no mark means an inactive call. Inconclusive results are not listed. Calls of active or inactive are those of the source. Calls come from the whole dose curve; as a rule, active = well fitted curve in the direction sought with a large enough effect; inconclusive = small, poorly fitted or top-dose-only effect, or another doubt; inactive = no such curve, though single readings can be large; an effect the other way counts as inactive or inconclusive.

Sequence of Glutathione peroxidase 1 (Homo sapiens) (P07203 whole entry, looked up): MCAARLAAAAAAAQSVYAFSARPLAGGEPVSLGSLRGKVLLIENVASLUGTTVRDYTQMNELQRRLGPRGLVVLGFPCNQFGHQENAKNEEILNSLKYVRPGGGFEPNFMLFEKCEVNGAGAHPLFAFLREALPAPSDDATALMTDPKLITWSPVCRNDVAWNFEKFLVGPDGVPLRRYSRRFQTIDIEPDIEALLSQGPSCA
Sequence of Phospholipid hydroperoxide glutathione peroxidase GPX4 (Homo sapiens) (P36969 whole entry, looked up): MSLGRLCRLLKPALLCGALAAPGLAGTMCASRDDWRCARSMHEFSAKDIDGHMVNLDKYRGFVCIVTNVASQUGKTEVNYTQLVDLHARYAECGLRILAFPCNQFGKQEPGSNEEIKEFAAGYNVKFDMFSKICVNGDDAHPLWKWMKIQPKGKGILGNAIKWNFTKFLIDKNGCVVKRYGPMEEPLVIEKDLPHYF

In the case of `Nc1nc(NC2CC2)cc(-c2cccc(Cl)c2Cl)n1`, the Potency entry in experiment [1], in experiment [2], in experiment [3], in experiment [4] and in experiment [5] was “inactive” each time.
In the case of `CC(=O)OCC(=O)[C@@]12O[C@@H]1C[C@H]1[C@@H]3CC=C4C[C@@H](O)CC[C@]4(C)[C@H]3CC[C@@]12C`, the Potency result in experiment [1], in experiment [2], in experiment [3], in experiment [4] and in experiment [5] was “inactive” in each case.
Turning to `C=C1C(=O)OC2C(OC(=O)C=C(C)C)C(C)=C3C(=O)C=C(C)C3C(O)C12` (stereo not given), the Potency result in experiment [1], in experiment [2], in experiment [3] and in experiment [4] was “inactive” in each case. Further, the Potency in experiment [5] was 7.4 µM (active).
For `C=C1C(=O)O[C@H]2C3=C(C)CCC[C@]3(C)C(=O)C[C@@H]12`, the Potency entry in experiment [1], in experiment [2], in experiment [3], in experiment [4] and in experiment [5] was “inactive” each time.
On to `C/C=C(\C)C(=O)OC1C=C(C)CC(OC(=O)c2ccc(O)cc2)C2C1(C)CCC2(O)C(C)C` (stereo not given), for which the Potency result in experiment [1], in experiment [2], in experiment [3], in experiment [4] and in experiment [5] was “inactive” throughout.
As for `COc1cc(C#N)ccc1S(=O)(=O)Nc1ccc2c(c1)cc(C)c(=O)n2C`, the Potency entry in experiment [1], in experiment [2], in experiment [3], in experiment [4] and in experiment [5] was “inactive” throughout.
Consider `CC(=O)O[C@@H]1CC2C(/C=C(\C)C(=O)[C@@]3(O)C[C@@H](C)[C@H](OC(=O)c4ccccc4)C3/C=C/1C)C2(C)C` (stereo not given in full), for which the Potency result in experiment [1], in experiment [2], in experiment [3], in experiment [4] and in experiment [5] was “inactive” throughout.
In the case of `COc1ccc2c(c1O[C@H]1CCNC1)CCC2`, the Potency entry in experiment [1], in experiment [2], in experiment [3], in experiment [4] and in experiment [5] was “inactive” in each case.
Regarding `C=C1CC[C@@H]2[C@](C)(CO)[C@H](O)CC[C@@]2(C)[C@@H]1CC(O)C1=CCOC1=O` (stereo not given in full), the Potency result in experiment [1], in experiment [2], in experiment [3], in experiment [4] and in experiment [5] was “inactive” each time.
As for `O=C(C1CCCCC1)N(CCN1CCN(c2ccccc2O)CC1)c1ccccn1`, the Potency result in experiment [1], in experiment [2], in experiment [3], in experiment [4] and in experiment [5] was “inactive” in each case.
Turning to `COC(=O)CC1OC(C)C2=C(O)c3c(O)cccc3C(=O)C23OC13` (stereo not given), the Potency entry in experiment [1], in experiment [2], in experiment [3] and in experiment [5] was “inactive” each time. The Potency in experiment [4] was 3.29 µM (active).
With `O=C(N[C@H]1CCC[C@H](CO)C1)C1CCN(c2nc3cc(Cl)c(-c4ccc(Cl)cc4)cc3o2)CC1`, the Potency entry in experiment [1], in experiment [2], in experiment [3], in experiment [4] and in experiment [5] was “inactive” each time.
On to `COc1cc(N2CCC(N)CC2)ccc1Nc1ncc(Cl)c(-c2c[nH]c3ccccc23)n1`, for which the Potency result in experiment [1], in experiment [2], in experiment [3] and in experiment [5] was “inactive” in each case. Also, the Potency in experiment [4] was 1.89 µM (active).
As to `CCCc1cc(C)n(C)c(=O)c1CN(C)C(=O)c1cc(-c2ccc(N3CCN(C(C)C)CC3)nc2)cc2c1cnn2C(C)C`, the Potency result in experiment [1], in experiment [2], in experiment [3], in experiment [4] and in experiment [5] was “inactive” throughout.
Take `COC(=O)CC(O)CC(O)/C=C/c1c(C)ccc2c1C(OC(C)=O)CC(C)C2` (stereo not given): the Potency entry in experiment [1], in experiment [2], in experiment [3], in experiment [4] and in experiment [5] was “inactive” in each case.
In the case of `CCCCNc1ncc2c(-c3ccc(S(=O)(=O)N4CCOCC4)cc3)nn(C3CCC(O)CC3)c2n1` (stereo not given), the Potency entry in experiment [1], in experiment [2], in experiment [3], in experiment [4] and in experiment [5] was “inactive” in each case.
`CC1(C)CCC2(C(=O)OC3OC(COC4OC(CO)C(O)C(O)C4O)C(O)C(O)C3O)CCC3(C)C(=CCC4C5(C)CCC(OC6OCC(O)C(O)C6O)C(C)(C)C5CCC43C)C2C1O` (stereo not given): the Potency entry in experiment [1] and in experiment [2] was “inactive” in each case. The activity change, negative = inhibition in experiment [3] was 0.58% [at 11.6 µM]. The activity change, negative = thiol reactive in experiment [4] was 122% [at 11.5 µM]. Besides, the activity, negative = inhibition in experiment [5] was -1.73% [at 11.6 µM].
On to `CC(C)(C)c1ccc(C(=O)Nc2cc(Cl)c(Br)cc2C(=O)O)cc1`, for which the Potency result in experiment [1], in experiment [2], in experiment [4] and in experiment [5] was “inactive” throughout. Moreover, the Potency in experiment [3] was 6.75 µM (active).
For the compound `CC1CCC/C=C/C(=O)c2c(O)cc(O)cc2CC(=O)O1` (stereo not given), the Potency entry in experiment [1], in experiment [2], in experiment [3] and in experiment [5] was “inactive” in each case. In addition, in experiment [4], the Potency was 11.9 µM (active).
Regarding `CC/C=C\CC1C(=O)C=CC1(CCCCC1CCC(=O)O1)OC(C)=O` (stereo not given), the Potency entry in experiment [1], in experiment [2], in experiment [3], in experiment [4] and in experiment [5] was “inactive” each time.
As for `COc1c2c(nc3occc13)C(CC=C(C)C)(OC)C(O)CC2` (stereo not given), the Potency result in experiment [1], in experiment [2], in experiment [3], in experiment [4] and in experiment [5] was “inactive” in each case.
With `C/C1=C\[C@@H](C)C[C@@H](C)[C@@H](Cc2cnco2)OC(=O)/C(C)=C/[C@@H](C)C[C@@H](C)[C@@H](Cc2cnco2)OC1=O`, the Potency entry in experiment [1], in experiment [2], in experiment [3], in experiment [4] and in experiment [5] was “inactive” throughout.
`O=C(C(Cc1cccc(C(F)(F)F)c1)NS(=O)(=O)c1cc(F)c2c(c1)CCNC2)N1CCCC1` (stereo not given): the Potency entry in experiment [1], in experiment [2], in experiment [3], in experiment [4] and in experiment [5] was “inactive” throughout.
Consider `O=S(=O)(N[C@H]1CCCC[C@@H]1N1CCOCC1)c1ccc(Cl)cc1`, for which the Potency entry in experiment [1], in experiment [2], in experiment [3], in experiment [4] and in experiment [5] was “inactive” each time.
Regarding `C[C@@H](N[C@H]1CCCC[C@@H]1NC(=O)c1ccc(Cl)cc1)c1cccc2ccccc12`, the Potency entry in experiment [1], in experiment [2], in experiment [3], in experiment [4] and in experiment [5] was “inactive” in each case.
As to `Cc1cc(-c2nc(-c3ccc(OC(F)(F)F)cc3)no2)nn1Cc1ccnc(N2CCN(C3CC3)CC2)c1`, the Potency result in experiment [1], in experiment [2], in experiment [3], in experiment [4] and in experiment [5] was “inactive” in each case.
